Among the data in PubChem BioAssay (EPA / NIEHS) are outcome and AC50 values, retold here.

Active and inactive are the calls of the source. Rule for the calls: active = hit-call score of the fitted dose curve at least 0.9, where 1 is the maximum; inactive = score below 0.9.

Common to all, as to conditions: mRNA level, 48 h; actives raise or lower the signal
Read-out in test [1]: ATP-citrate lyase (ACLY), ACLY (gene 47)
Briefly: LTEA_HepaRG_ACLY: Life Technologies and Expression Analysis (LTEA) Assay for ATP-citrate lyase (ACLY) using HepaRG (AID 2283466). The gist of the method: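 qRT-PCR readout of ACLY transcript after 48 h chemical treatment of HepaRG cells; expression normalized to three housekeeping genes. Eight-point half-log series, highest 100 uM, 0.5% DMSO vehicle. Gain or loss fitted against DMSO baseline.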

Read-out in test [2]: Peroxisomal acyl-coenzyme A oxidase 1 (ACOX1) gene, ACOX1 (gene 51)
Briefly: LTEA_HepaRG_ACOX1: Life Technologies and Expression Analysis (LTEA) Assay for Peroxisomal acyl-coenzyme A oxidase 1 (ACOX1) gene using HepaRG (AID 2283467). Summed up:
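HepaRG, 48 h chemical exposure, 8-pt half-log series from 100 uM top, 0.5% DMSO vehicle, duplicates. Readout: ACOX1 mRNA by Fluidigm qRT-PCR, housekeeping-normalized; bidirectional fit vs DMSO baseline.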

Read-out in test [3]: Alkaline Phosphatase, Placental (ALPP) gene, ALPP (gene 250)
Briefly: LTEA_HepaRG_ALPP: Life Technologies and Expression Analysis (LTEA) Assay for Alkaline Phosphatase, Placental (ALPP) gene using HepaRG (AID 2283468).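 For AC50: differentiated human HepaRG liver cells in serum-free induction medium; ALPP transcript by TaqMan qRT-PCR normalized to ACTB GAPDH and POLR2A.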 The gist of the method:
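Using human liver HepaRG cells, chemicals are tested in duplicate over 48 h at half-log concentrations topping at 100 uM; phenobarbital 1 mM serves as induction control. ALPP mRNA change by qRT-PCR, bidirectional fit against vehicle.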

Read-out in test [4]: Bcl-2 (BAD) gene, BAD (gene 572)
Briefly: LTEA_HepaRG_BAD: Life Technologies and Expression Analysis (LTEA) Assay for Bcl-2 (BAD) gene using HepaRG (AID 2283469). Summed up:
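HepaRG, 48 h exposure, 8-pt half-log curve from 100 uM in 0.5% DMSO, duplicates. Readout: TaqMan qRT-PCR for BAD mRNA, housekeeping-normalised (ACTB/GAPDH/POLR2A); gain or loss fitted against DMSO baseline.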

Read-out in test [5]: adenosine kinase (ADK) gene, ADK (gene 132)
Briefly: LTEA_HepaRG_ADK: Life Technologies and Expression Analysis (LTEA) Assay for adenosine kinase (ADK) gene using HepaRG (AID 2283471). The gist of the method:
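Read-out is ADK transcript level measured by qRT-PCR and normalised to three housekeeping genes. Cells are human HepaRG, dosed for 48 h at up to 100 uM in 0.5% DMSO. Gain or loss of signal is fitted against DMSO controls.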

Read-out in test [6]: Alpha-fetoprotein (AFP) gene, AFP (gene 174)
Briefly: LTEA_HepaRG_AFP: Life Technologies and Expression Analysis (LTEA) Assay for Alpha-fetoprotein (AFP) gene using HepaRG (AID 2283472).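 For AC50: AFP transcript by TaqMan qRT-PCR normalized to ACTB GAPDH and POLR2A.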 The gist of the method:
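qRT-PCR (Fluidigm TaqMan) readout of AFP transcript, normalized to three housekeeping genes, fitted bidirectionally against 0.5% DMSO baseline. HepaRG cells received chemicals for 48 h in serum-free induction medium, top concentration 100 uM, half-log steps.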

Read-out in the next test: BCL2L11 (gene 10018)
Briefly: LTEA_HepaRG_BCL2L11: Life Technologies and Expression Analysis (LTEA) Assay for Bcl-2 (BCL2L11) gene using HepaRG (AID 2283473). Summed up:
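Human hepatic HepaRG cultures are treated 48 h with test chemicals (maximum 100 uM, 0.5% DMSO vehicle). Expression of BCL2L11 is measured by qRT-PCR against ACTB, GAPDH and POLR2A, with activity in either direction scored relative to vehicle.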

Read-out in test [7]: Apoptosis regulator Bcl-2 (Homo sapiens) (UniProt P10415)
Briefly: LTEA_HepaRG_BCL2: Life Technologies and Expression Analysis (LTEA) Assay for Bcl-2 gene using HepaRG (AID 2283475). Summed up:
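qRT-PCR read-out (Fluidigm TaqMan) of BCL2 transcript, normalised to three housekeeping genes, after 48 h chemical exposure of HepaRG cells; 8-point half-log series, top 100 uM, 0.5% DMSO vehicle. Gain or loss of signal fitted relative to DMSO baseline.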

Read-out in test [8]: Apolipoprotein A-V (APOA5) gene, APOA5 (gene 116519)
Briefly: LTEA_HepaRG_APOA5: Life Technologies and Expression Analysis (LTEA) Assay for Apolipoprotein A-V (APOA5) gene using HepaRG (AID 2283474). The gist of the method: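 Concentration-response of APOA5 expression in HepaRG: eight half-log doses to 100 uM, 48 h, qRT-PCR normalized to ACTB/GAPDH/POLR2A, bidirectional fitting with 0.5% DMSO as baseline.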

Read-out in test [9]: Bcl-2 (BAX) gene, BAX (gene 581)
Briefly: LTEA_HepaRG_BAX: Life Technologies and Expression Analysis (LTEA) Assay for Bcl-2 (BAX) gene using HepaRG (AID 2283470). Summed up:
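qRT-PCR read-out of BAX mRNA, normalized to three housekeeping genes, after 48 h chemical exposure of human HepaRG cells in serum-free induction medium; eight-point half-log series, top 100 uM, 0.5% DMSO vehicle; bidirectional fit versus DMSO.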

Apoptosis regulator Bcl-2 (Homo sapiens), sequence (P10415 whole entry, looked up): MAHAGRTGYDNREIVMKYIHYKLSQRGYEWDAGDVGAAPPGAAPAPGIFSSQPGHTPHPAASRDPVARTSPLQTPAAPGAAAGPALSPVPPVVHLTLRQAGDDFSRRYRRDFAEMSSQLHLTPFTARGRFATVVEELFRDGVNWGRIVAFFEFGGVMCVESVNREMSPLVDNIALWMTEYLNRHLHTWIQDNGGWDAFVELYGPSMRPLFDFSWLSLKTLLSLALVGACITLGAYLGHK

By AC50 is commonly meant the midpoint of the concentration-response curve, whichever way the signal moves. Turning to `O=c1[nH]c2ccc(S(=O)CCN3CCC(Cc4ccc(F)cc4)CC3)cc2o1` (stereo not given), the molecule was classed as inactive (in test [1]; in test [2]; in test [4]; in test [5]; with BCL2L11 (gene 10018); in [7]). For the same molecule, the AC50 is 64.7 µM (active) in [3] and 61.1 µM (active) in [6].

In the case of `O=C(O)CC(O)C(=O)O` (stereo not given), the outcome in test [1], in test [2], in test [3], in [4], in test [5] and in [6] was inactive. Also, the molecule was classed as inactive (in the test with BCL2L11 (gene 10018); in test [8]; in test [7]).

Turning to `CC(C)CCO`, the molecule was classed as inactive in test [1], in test [2], in test [3], in test [4], in test [5] and in test [6]. Moreover, the molecule was called inactive (with BCL2L11 (gene 10018); in test [8]; in test [7]).

With `COCCOc1cc2cc(C(=O)NC3CCN(C(C)C)CC3)n(CC(=O)Nc3ccc(Cl)cn3)c2cn1`, the result in test [1], in test [3], in [4], in [5] and in test [7] was inactive. Moreover, the AC50 in test [2] is 39.4 µM (active); in test [6], 65 µM (active); in the test with BCL2L11 (gene 10018), 15.2 µM (active); in test [8], 45 µM (active).

On to `Cc1ccc(C)c(O)c1`, for which the call in test [1], in [2], in test [3], in [4], in test [5] and in test [6] was inactive. For the same molecule, the result (in the test with BCL2L11 (gene 10018); in [8]; in test [7]) was inactive.

On to `CCCCCCCCCCCCc1ccccc1`, for which the outcome in test [1], in test [2], in [3], in test [4], in test [5] and in test [6] was inactive. Also, the result (with BCL2L11 (gene 10018); in test [8]; in [7]) was inactive.

For `Cc1[nH]cnc1C[C@H]1CCc2c(C)c3ccccc3n2C1=O`, the half-maximal activity concentration (AC50) in test [1] was 75.6 µM (active); in test [2], 54.4 µM (active); in the test with BCL2L11 (gene 10018) it was 26.6 µM (active); in [8], 19.6 µM (active); in test [7] it was 24.1 µM (active). In addition, the molecule was called inactive in test [3], in [4] and in test [5].

`CCCCCCCCO`: the molecule was classed as inactive in test [1], in test [2], in test [3], in test [4], in test [5] and in test [6]. Further, the outcome (with BCL2L11 (gene 10018); in test [8]; in test [7]) was inactive.

Turning to `CC(C)=CCCC(C)=CC=O`, the result in test [1], in [2], in [3], in test [4], in test [5] and in test [6] was inactive. The molecule was classed as inactive (with BCL2L11 (gene 10018); in test [8]; in test [7]).

With `CCCCCCc1ccc(O)cc1O`, the molecule was called inactive in test [1], in test [2], in test [3], in test [4], in test [5] and in [6]. For the same molecule, the call (in the test with BCL2L11 (gene 10018); in test [8]; in test [7]) was inactive.

Take `O=C(NS(=O)(=O)/C=C/c1ccccc1)c1ccc(F)cc1Cl`: the outcome (in test [1]; in test [2]; in [3]; in test [4]; in test [5]; with BCL2L11 (gene 10018)) was inactive. The result in test [8] and in [7] was inactive. Also, in test [6], the AC50 is 18.9 µM (active).

In the case of `CCNc1ccccc1`, the result in test [1], in test [2], in [3], in [4], in test [5] and in [6] was inactive. Further, the molecule was called inactive (in the test with BCL2L11 (gene 10018); in test [8]; in [7]).

Consider `CCN(C(=O)c1cc(C)cc(OC[C@H](C)Nc2ccncc2)c1)C(C)C`, for which the AC50 in test [1] is 33.8 µM (active); in test [2], 20.1 µM (active); in test [3], 6.7 µM (active); in test [6] it was 23.7 µM (active); in test [8], 55 µM (active). Also, the result (in test [4]; in [5]; with BCL2L11 (gene 10018); in test [7]) was inactive.

In the case of `Clc1nc(Cl)c(Cl)c(Cl)c1Cl`, the molecule was classed as inactive in [1], in test [2], in [3], in [4], in [5] and in test [6]. For the same molecule, the result (in the test with BCL2L11 (gene 10018); in [8]; in [7]) was inactive.

Take `CCCCCCCCCCCCCCCO`: the call in [1], in test [2], in test [3], in test [4], in [5] and in test [6] was inactive. In addition, the call (with BCL2L11 (gene 10018); in [8]; in test [7]) was inactive.

Consider `O=C1CCCCCN1`, for which the result in [1], in [2], in test [3], in test [4], in test [5] and in [6] was inactive. Moreover, the result (in the test with BCL2L11 (gene 10018); in [8]; in test [7]) was inactive.

As to `CCCC(=O)OCC`, the molecule was called inactive in test [1], in test [2], in test [3], in test [4], in test [5] and in test [6]. In addition, the molecule was called inactive (with BCL2L11 (gene 10018); in [8]; in test [7]).

For `Nc1nc2ncc(CNc3ccc(C(=O)N[C@@H](CCC(=O)O)C(=O)O)cc3)nc2c(=O)[nH]1`, the molecule was classed as inactive in test [1], in [2], in test [3], in test [4], in test [5] and in test [6]. For the same molecule, the outcome (with BCL2L11 (gene 10018); in test [8]; in [7]) was inactive.

In the case of `O=C(O)CCN(C1(C(=O)NO)CCCC1)S(=O)(=O)c1ccc(Oc2ccc(F)cc2)cc1`, the molecule was classed as inactive in test [1], in test [2], in [3], in test [4], in test [5] and in [6]. Moreover, the outcome (with BCL2L11 (gene 10018); in test [8]; in test [7]) was inactive.

`O=P(OC(CCl)CCl)(OC(CCl)CCl)OC(CCl)CCl`: the AC50 in test [1] is 75.9 µM (active); in [3], 0.259 µM (active); in test [5], 0.272 µM (active); in [6], 15.8 µM (active); in the test with BCL2L11 (gene 10018), 83.8 µM (active); in test [8], 50 µM (active). The AC50 in test [7] was 88.3 µM (active). The result in test [2] and in test [4] was inactive.

Turning to `Oc1ccc2c(c1)-c1ccccc1C2`, the call in [1], in test [2], in [3], in [4], in test [5] and in test [6] was inactive. The result (in the test with BCL2L11 (gene 10018); in test [8]; in [7]) was inactive.

For the molecule `C1N2CN3CN1CN(C2)C3`, the molecule was classed as inactive in [1], in test [2], in test [3], in [4], in test [5] and in test [6]. The molecule was classed as inactive (in the test with BCL2L11 (gene 10018); in [8]; in test [7]).

`CC(C)CCCCCCOC(=O)c1ccc(C(=O)OCCCCCCC(C)C)c(C(=O)OCCCCCCC(C)C)c1`: the molecule was called inactive in test [1], in [2], in test [3], in [9], in test [5] and in test [6]. For the same molecule, the molecule was called inactive (with BCL2L11 (gene 10018); in test [8]; in [7]).
